# Measured values published in PubChem BioAssay.
# Records with an inconclusive call do not appear. Active and inactive are the calls of the source.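 The calls were made as follows, unless noted: active = GFP response above 150% of the DMSO level; inconclusive = fewer than 70 events counted for a yeast strain; inactive = the rest.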
# Assays:
# [1] = yeast TOR pathway RPL19A-GFP modulators, primary screen, cell-based, S. cerevisiae, multiplex flow cytometry (AID 1862; in the data active = percent of DMSO control GFP below about 86%;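 also: lower values mimic rapamycin by blocking the RPL19A rise seen in DMSO cells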); conditions: S. cerevisiae RPL19A-GFP strain, flow cytometry fluorescence, 3 h; at 10 µM; stronger effect = lower value
# [2] = modulators of CIT2-GFP expression in yeast, primary screen, S. cerevisiae, GFP fusion, multiplex flow cytometry (AID 1870;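 active = percent response above a set limit, the screen-wide mean plus 3 SD, cut at about 130% in these data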;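 also: barcoded CIT2-GFP strain pooled with four other GFP strains with rapamycin as positive control; median GFP fluorescence per well over plate mean of DMSO wells so 100% = DMSO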); conditions: 3 h, at 10 µM, stronger effect = higher value
# [3] = modulators of LAP4-GFP expression in yeast, primary screen, S. cerevisiae, multiplex flow cytometry (AID 1873;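 active = GFP signal, as percent of the solvent control, above the screen mean plus 3 SD, about 149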); conditions: 3 h, at 10 µM, stronger effect = higher value
# [4] = inhibitors of CD8+ T cell-vesicle binding, pilot screen, LFA-1/ICAM-1 modulator project, MLPCN validation set, flow cytometry (AID 2523;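 active = response below a set limit, under 55% cells CD8-positive and vesicle-bound, and CD8 cells' 90th-percentile brightness under 279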;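 as to vesicle binding response: mean PE anti-B7-1 fluorescence of CD8+ cells relative to row control; 100% = QL9-loaded vesicles with DMSO vehicle in the same plate row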); conditions: 2C mouse CD8+ T cells, at 7 µM, stronger effect = lower value; double positive events: measured here: CD8+/vesicle+ event percentage
# [5] = biological target: Integrin beta-1 (Homo sapiens) + Integrin alpha-4 (Homo sapiens) (UniProt P13612+P05556); assay: inhibition of HUTS-21 binding to VLA-4, pilot screen, VLA-4 allosteric modulator project, U937 cells, HUTS-21 mAb, flow cytometry, validation set (AID 2674;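 active = inhibition above 50%, about 3 SD of the validation set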;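 also: antibody binding induced by the VLA-4 ligand LDV present at three times its Kd; 0% = LDV ligand with antibody and no compound and 100% = antibody without LDV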); conditions: HUTS-21 LIBS mAb binding, at 6.7 µM, stronger effect = higher value
# [6] = superoxide lowering in aged yeast cells, pilot screen, validation compound set (AID 2706;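 active = superoxide response below 65% of plate, a cut near 3 SD across the whole screen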;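 also: yeast exposed to compound for one week at 30 degrees C before staining; 100% = mean of all compound wells on the same plate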); conditions: S. cerevisiae aging, superoxide DHE fluorescence; at 10 µM; stronger effect = lower value
# [7] = biological target: Beta-adrenergic receptor kinase 1 (Homo sapiens) (UniProt P25098); assay: GRK2 binders displacing RNA aptamer, biochemical, validation, human GRK2, bead flow cytometry (AID 488806;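 active = aptamer binding inhibition above 30%, about 3 SD of noise from non-fluorescent compounds; inactive = inhibition at or below 30%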); conditions: bead-bound GRK2, FAM-aptamer displacement, at 10 µM, stronger effect = higher value
# [8] = biological target: Beta-2 adrenergic receptor (Homo sapiens) (UniProt P07550); assay: beta2AR agonists driving receptor internalization, pilot screen, cell-based, FAP fluorogen, flow cytometry, validation set (AID 504459;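 active = percent response above 42, roughly 3 SD of non-fluorescent test compounds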;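 also: agonist-driven loss of surface beta2AR via internalization measured by FAP dye flow cytometry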); conditions: Am2.2-beta2AR cells, FAP surface receptor flow cytometry; at 10 µM; stronger effect = higher value
# [9] = biological target: AP-2 complex subunit beta (Homo sapiens) (UniProt P63010); assay: inhibitors of arrestin peptide binding to AP2, pilot screen, biochemical, validation set, GST-AP2 beads, flow cytometry (AID 504541;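 active = inhibition above 54%, about 3 SD of non-fluorescent compounds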;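 also: AP2 carries R879A mutation and is captured from E. coli lysate; bead-bound FITC arrestin peptide fluorescence measuring arrestin peptide binding to AP2; 0% = DMSO wells and 100% = excess unlabeled arrestin peptide control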); conditions: FITC arrestin peptide, at 10 µM, stronger effect = higher value
# [10] = yeast V-ATPase proton transport modulators, S. cerevisiae, pHLuorin, HTS validation (AID 504600; in the data active = response above about 15%;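 also: plate controls were DMSO for no effect and reference compound for full effect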); conditions: S. cerevisiae pHLuorin cytosolic pH, at 10 µM, stronger effect = higher value
# [11] = system: anti-desmoglein-3 scFv antibody binding to human DSG3; assay: inhibitors of anti-DSG3 scFv binding to DSG3, pilot screen, biochemical, validation compound set, bead-based, flow cytometry (AID 588368;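 active = binding below the plate cutoff, the plate median minus 3 SD, with a reading above zero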;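 also: signal is the median channel fluorescence of bead-bound GFP antibody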); conditions: Protein G beads, DSG3-Fc, scFv-GFP binding, at 10 µM, stronger effect = lower value
# [12] = system: Botulinum neurotoxin type F light chain protease (Clostridium botulinum); assay: Botulinum neurotoxin type F light chain protease inhibition, multiplex microsphere flow cytometry, validation set (AID 588459; call rule not given here); conditions: multiplex microsphere protease substrate cleavage assay, at 10 µM, stronger effect = higher value
# [13] = biological target: Botulinum neurotoxin type A (Clostridium botulinum) (UniProt P0DPI0); assay: BoNT/A light chain protease inhibitors, biochemical, multiplex microsphere flow cytometry, validation set (AID 588460; call rule not given here); conditions: at 10 µM, stronger effect = higher value
# [14] = biological target: Lethal factor (Bacillus anthracis) (UniProt P15917); assay: Lethal factor protease inhibitors, Bacillus anthracis, multiplex microsphere cleavage assay, validation set (AID 588461; call rule not given here); conditions: flow cytometry, at 10 µM, stronger effect = higher value
# [15] = inhibitors of fungal efflux pumps CDR1, CDR2, MDR1, pilot screen, validation compound set, multiplex, phenotypic (AID 588506;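 active = efflux inhibition above 0.42, the validation set average plus 4 SD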;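 also: Nile Red retained in cells so higher fluorescence means more efflux inhibition; 0 = negative control wells and 1 = enniatin B 25 µM full block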); conditions: S. cerevisiae pump-expressing triplex, Nile Red efflux flow cytometry; at 10 µM; stronger effect = higher value
# [16] = biological target: ATP-binding cassette sub-family B member 6 (Homo sapiens) (UniProt Q9NP58); assay: ABCB6 transporter inhibitors, pilot screen, K562-ABCB6 cells, flow cytometry, validation set (AID 588550;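 active = inhibition above the screen-wide mean plus 3 SD, about 51%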;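 also: 0% = DMSO wells and 100% = benzethonium chloride 70 µM positive control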); conditions: K562-ABCB6 porphyrin accumulation, 1 h, at 10 µM, stronger effect = higher value
# [17] = promoters of myeloid differentiation in arrested cells, primary screen, cell-based, GFP/MAC1 double positive, flow cytometry, validation set (AID 588685;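 active = differentiation response of at least 50%, scaled between solvent and reference control, from cells with both markers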;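 also: compound exposure lasts four days before antibody staining and flow analysis; 0% = DMSO wells and 100% = 5 µM fulvestrant positive control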); conditions: ER-HoxA9 marrow cells, stronger effect = higher value
# [18] = RPL19A-GFP modulators, yeast TOR pathway, confirmation, cell-based, S. cerevisiae, flow cytometry, cherry picks, mother/daughter gates (AID 2270;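 active = GFP response below 50% of the DMSO control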); conditions: S. cerevisiae RPL19A-GFP strain, 3 h, at 10 µM, stronger effect = lower value, 100 = same GFP as DMSO wells
# [19] = LAP4-GFP expression modulators in yeast, confirmation, cell-based, cherry picks, flow cytometry, mother/daughter gates (AID 2271;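 active = GFP response above 150% of the DMSO control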;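 also: ratio of sample to DMSO plate mean so 100% equals DMSO level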); conditions: S. cerevisiae LAP4-GFP strain, 3 h, at 10 µM, stronger effect = higher value
# [20] = modulators of CIT2-GFP expression in yeast, confirmation, S. cerevisiae, GFP fusion, cherry picks, mother/daughter gates (AID 2274); conditions: S. cerevisiae CIT2-GFP strain, flow cytometry, 3 h, at 10 µM, stronger effect = higher value
# [21] = measured here: daughter cell gate
# [22] = measured here: mother cell gate
# [23] = measured here: daughter cell gate response
# [24] = measured here: mother cell gate response
smiles,measurement,setting,value
CC(C)[C@@]1(NC(=O)[C@@H]2C[C@@H]3c4cccc5[nH]cc(c45)C[C@H]3N(C)C2)O[C@@]2(O)[C@@H]3CCCN3C(=O)[C@H](Cc3ccccc3)N2C1=O,percent of DMSO control GFP,[1],88.4% (inactive)
same,percent response of DMSO control,[2],112% (inactive)
same,GFP response vs DMSO,[3],84.2% (inactive)
same,double positive events,[4],74.1%
same,vesicle binding response,[4],240% (inactive)
same,inhibition,[5],-14.9% (inactive)
same,superoxide response (% of plate),[6],98.1% (inactive)
same,aptamer binding inhibition,[7],-3% (inactive)
same,response,[8],-14.6% (inactive)
same,inhibition,[9],0.81% (inactive)
same,response,[10],1.06% (inactive)
same,binding (% of control),[11],114% (inactive)
same,inhibition,[12],-9.2% (inactive)
same,inhibition,[13],-1.6% (inactive)
same,inhibition,[14],-32% (inactive)
same,efflux inhibition (fraction of control),[15],0.37 (inactive)
same,inhibition,[16],9% (inactive)
same,differentiation response,[17],4.09% (inactive)
Cc1cccn2c(NCC3CCCO3)c(C(C)C)nc12 (centres undefined),GFP response vs DMSO,[18],99.1% (inactive)
same,GFP response vs DMSO,[18]; [21],100%
same,GFP response vs DMSO,[18]; [22],100%
same,GFP response relative to DMSO,[19],97.7% (inactive)
same,GFP response relative to DMSO,[19]; [23],96.5%
same,GFP response relative to DMSO,[19]; [24],96.5%
same,"GFP response, % of DMSO",[20],106% (inactive)
same,"GFP response, % of DMSO",[20]; [21],106%
same,"GFP response, % of DMSO",[20]; [22],105%
CCOC(=O)C(C)Oc1cc(C)cc2oc(=O)c3c(c12)CCCC3 (centres undefined),percent of DMSO control GFP,[1],95.2% (inactive)
same,percent response of DMSO control,[2],104% (inactive)
same,GFP response vs DMSO,[3],74.8% (inactive)
same,double positive events,[4],81.8%
same,inhibition,[5],0.64% (inactive)
same,superoxide response (% of plate),[6],103% (inactive)
same,aptamer binding inhibition,[7],5% (inactive)
same,response,[8],1.66% (inactive)
same,inhibition,[9],-3.6% (inactive)
same,response,[10],-8.97% (inactive)
same,binding (% of control),[11],97.6% (inactive)
same,inhibition,[12],-0.4% (inactive)
same,inhibition,[13],-1.5% (inactive)
same,inhibition,[14],0.6% (inactive)
same,efflux inhibition (fraction of control),[15],-0.46 (inactive)
same,inhibition,[16],12% (inactive)
same,differentiation response,[17],-9.01% (inactive)
CN1C(=O)NC(=O)/C(=C\C=C\c2ccccc2[N+](=O)[O-])C1=O,GFP response vs DMSO,[18],102% (inactive)
same,GFP response vs DMSO,[18]; [21],90.4%
same,GFP response vs DMSO,[18]; [22],93.5%
same,GFP response relative to DMSO,[19],107% (inactive)
same,GFP response relative to DMSO,[19]; [23],103%
same,GFP response relative to DMSO,[19]; [24],112%
same,"GFP response, % of DMSO",[20],84.7% (inactive)
same,"GFP response, % of DMSO",[20]; [21],96.8%
same,"GFP response, % of DMSO",[20]; [22],70.8%
COc1ccc(N2C(=O)/C(=C/c3ccco3)C(=O)NC2=S)cc1,GFP response vs DMSO,[18],97.4% (inactive)
same,GFP response vs DMSO,[18]; [21],102%
same,GFP response vs DMSO,[18]; [22],91.4%
same,GFP response relative to DMSO,[19],91.4% (inactive)
same,GFP response relative to DMSO,[19]; [23],94.1%
same,GFP response relative to DMSO,[19]; [24],94.2%
same,"GFP response, % of DMSO",[20],91.3% (inactive)
same,"GFP response, % of DMSO",[20]; [21],103%
same,"GFP response, % of DMSO",[20]; [22],83.7%
O=C(O)c1[nH]c(=O)[nH]c(=O)c1F,GFP response vs DMSO,[18],96.9% (inactive)
same,GFP response vs DMSO,[18]; [21],97.6%
same,GFP response vs DMSO,[18]; [22],95.6%
same,GFP response relative to DMSO,[19],100% (inactive)
same,GFP response relative to DMSO,[19]; [23],97.5%
same,GFP response relative to DMSO,[19]; [24],100%
same,"GFP response, % of DMSO",[20],100% (inactive)
same,"GFP response, % of DMSO",[20]; [21],99.3%
same,"GFP response, % of DMSO",[20]; [22],100%
CCN1C(=O)NC(=O)/C(=C\c2cn(CC(=O)N3CCCC3)c3ccccc23)C1=O,GFP response vs DMSO,[18],97.3% (inactive)
same,GFP response vs DMSO,[18]; [21],97.3%
same,GFP response vs DMSO,[18]; [22],96.9%
same,GFP response relative to DMSO,[19],102% (inactive)
same,GFP response relative to DMSO,[19]; [23],102%
same,GFP response relative to DMSO,[19]; [24],102%
same,"GFP response, % of DMSO",[20],100% (inactive)
same,"GFP response, % of DMSO",[20]; [21],101%
same,"GFP response, % of DMSO",[20]; [22],100%
O=[N+]([O-])c1ccc(N2CCNCC2)cc1Sc1ccccn1,GFP response vs DMSO,[18],98.4% (inactive)
same,GFP response vs DMSO,[18]; [21],98.4%
same,GFP response vs DMSO,[18]; [22],99.4%
same,GFP response relative to DMSO,[19],91.4% (inactive)
same,GFP response relative to DMSO,[19]; [23],92.5%
same,GFP response relative to DMSO,[19]; [24],91.1%
same,"GFP response, % of DMSO",[20],96.5% (inactive)
same,"GFP response, % of DMSO",[20]; [21],96.5%
same,"GFP response, % of DMSO",[20]; [22],95.5%
